Compounds with a hit are over-represented: about 1.6% of the library has one in this group of screens.
KCNQ2 inh = inhibitors of rat KCNQ2 potassium channel | O88943 | CHO-K1 KCNQ2, FluxOR thallium flux, 20 min; hits give low values | B-score at 10 µM | hit rate 1.1% among 310,000;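 active = fluorescence ratio B-score at most minus 3 library SDs, with starting brightness B-score within 2 library SDs, cut at about -5.5 in these data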
KCNQ2 pot = enhances the rat KCNQ2 potassium channel | O88943 | CHO-K1 KCNQ2, FluxOR thallium flux fluorescence; hits give high values | B-score at 10 µM | hit rate 0.54% among 310,000;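 active = fluorescence ratio B-score at least 3 SD of library B-scores, with initial fluorescence B-score within 3 of them, cut at about 5.3 in these data; same plate scores as AID 2156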;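 also: B-score of peak minus minimum over baseline fluorescence ratio after K+ and Tl+ stimulus; positive B-score means potentiation of KCNQ2 with more thallium influx and brighter signal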
Kir21 confirm = confirmation of mouse Kir2.1 potassium channel inhibitors; shares compounds with KCNQ2 pot; Kir2.1-expressing cells, FluxOR thallium flux fluorescence; hits give low values; Tl flux remaining, % of negative control (hits give low values), % at 10 µM; hit rate 41% among 2,300;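 active = Primary-screen hit whose thallium flux fell at least 3 control SD below untreated wells in both duplicates, with normal baseline fluorescence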;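 also: 0% = blank wells without stimulus and 100% = stimulated no-compound controls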
HEK293 Tl flux = alters thallium flux in parental HEK293 cells, Kir2.1 counter-screen. shares compounds with KCNQ2 pot. FluxOR thallium flux fluorescence; 0% = unstimulated blank wells. FluxOR signal as % of negative control (100 = no effect), % at 10 µM. hit rate 19% among 2,300;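 active = dye signal at least 3 control SD above or below untreated wells in both duplicates, raw fluorescence within 3, either direction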;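 also: percent is based on the flux ratio of peak minus minimum fluorescence over baseline F0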
CHO-K1 Tl ctr = parental CHO-K1 activity in KCNQ2 potentiator counter-screen; AID 2282; hit rate 43% among 1,200; parental CHO-K1 cells, FluxOR thallium flux fluorescence; zero = vehicle mean+3SD, 100% = vehicle-minus-blank window; shares compounds with KCNQ2 pot; activity increase over 3SD of controls, % at 10 µM;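 active = signal rise of at least 3 SD above the untreated control mean, in both duplicate wells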;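 also: counter screen of KCNQ2 potentiator hits so any rise reflects channel-independent effects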
KCNQ1 pot spec = selectivity of KCNQ2 potentiators: effect on human KCNQ1; shares compounds with KCNQ2 pot; CHO KCNQ1 stable, FluxOR thallium flux fluorescence; beyond 3SD, as % of vehicle-control signal; AID 2283; activation over 3SD threshold, % at 10 µM; hit rate 28% among 1,200;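 active = fluorescence ratio rise of at least 3 SD of vehicle wells above their mean, in both replicate wells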;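 also: 0% = vehicle mean plus 3 SD and 100% = vehicle minus unstimulated blank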
Target sequence (P51787 whole entry, looked up): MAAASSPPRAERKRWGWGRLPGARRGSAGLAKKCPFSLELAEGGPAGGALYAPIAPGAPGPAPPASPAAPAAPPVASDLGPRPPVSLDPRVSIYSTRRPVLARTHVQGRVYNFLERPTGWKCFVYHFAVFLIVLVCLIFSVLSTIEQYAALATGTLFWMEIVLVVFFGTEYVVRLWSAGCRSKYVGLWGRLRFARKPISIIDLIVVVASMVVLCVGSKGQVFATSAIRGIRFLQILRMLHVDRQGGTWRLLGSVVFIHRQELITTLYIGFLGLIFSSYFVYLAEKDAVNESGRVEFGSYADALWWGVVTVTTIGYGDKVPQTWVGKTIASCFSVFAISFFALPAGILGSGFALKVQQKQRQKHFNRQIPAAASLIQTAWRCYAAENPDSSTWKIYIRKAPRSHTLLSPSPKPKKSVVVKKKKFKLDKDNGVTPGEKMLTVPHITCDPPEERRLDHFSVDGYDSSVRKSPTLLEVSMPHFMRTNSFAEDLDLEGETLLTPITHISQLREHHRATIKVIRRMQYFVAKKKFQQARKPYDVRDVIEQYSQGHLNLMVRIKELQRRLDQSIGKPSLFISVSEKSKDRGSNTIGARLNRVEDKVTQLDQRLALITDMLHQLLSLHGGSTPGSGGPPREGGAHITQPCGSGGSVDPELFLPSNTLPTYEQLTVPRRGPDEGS
KCNQ2 pot conf = confirmation of rat KCNQ2 potassium channel potentiators. hit rate 68% among 1,200. CHO-KCNQ2 cells, FluxOR thallium flux fluorescence. AID 2287. potentiation, less the hit threshold, % at 10 µM. shares compounds with KCNQ2 pot;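 active = fluorescence ratio rising 3 SD or more over the vehicle control mean in both replicates, plus primary screen hit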;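 also: peak minus minimum thallium fluorescence divided by baseline after K/Tl stimulus; 0% = vehicle mean plus 3 SD and 100% = vehicle minus unstimulated blank difference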
Kir21 spec = mouse Kir2.1 off-target activity of KCNQ2 potentiators | AID 2345 | shares compounds with KCNQ2 pot | HEK293 Kir2.1, FluxOR thallium flux fluorescence | hit rate 2% among 1,200 | activity over 3SD threshold, % at 10 µM;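 active = fluorescence ratio rise of at least 3 SD above the vehicle-control mean, seen in both replicates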;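 also: 0% = vehicle mean plus 3 SD and 100% = vehicle minus no-stimulus blank window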
KCNQ2 W236L pot = potentiates the retigabine-insensitive rat KCNQ2 W236L mutant channel; shares compounds with KCNQ2 pot; CHO KCNQ2-W236L, automated patch clamp current; hit rate 10% among 940; current increase over 3SD of negative controls (%), hits give high values, % at 25 µM;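 active = current increase at least 3 SD of the untreated controls above them in both duplicate recordings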
* = called active by the depositor; i = inactive; . = no result shown.

SMILES | KCNQ2 inh | KCNQ2 pot | Kir21 confirm | HEK293 Tl flux | others
CS(=O)(=O)N(CC(=O)Nc1ccccc1Sc1ccccc1)c1cccc(Br)c1 | i | 17.5* | i | i | CHO-K1 Tl ctr=-8.1;KCNQ1 pot spec=-6.1;KCNQ2 pot conf=1.7*;Kir21 spec=-40.1;KCNQ2 W236L pot=i
O=C(CCC1CCCC1)Nc1cccc(Cc2ccncc2)c1 | i | 6.32* | i | i | CHO-K1 Tl ctr=93.5*;KCNQ1 pot spec=-5.9;KCNQ2 pot conf=-9.5;Kir21 spec=-29.9
COc1ccc(Br)cc1/C(C)=N/NC1=NCCN1 | i | 0.2 | . | .
CCN(CC)CCNC(=O)c1cc2c(-c3ccc(Cl)cc3)nn(C)c2s1 | i | . | . | .
CC(C)n1c(O)c(N=Nc2ccc(Cl)c(C(=O)O)c2)c2ccccc21 | i | 7.51* | i | i | CHO-K1 Tl ctr=78.3*;KCNQ1 pot spec=29.3*;KCNQ2 pot conf=23.0*;Kir21 spec=-32.0;KCNQ2 W236L pot=49.5%*
COc1ccccc1NCC(=O)n1nc(C)cc1C | i | . | . | .
CN1CCc2c(n(CC(O)CNCc3ccccc3)c3ccccc23)C1=O (configuration not stated) | i | . | 71.5%* | i
CCOC(=O)C1CCCN(S(=O)(=O)c2cc(C(=O)OC)n(C)c2)C1 (configuration not stated) | i | 2.46 | . | .
CN(Cc1ccccc1)S(=O)(=O)c1ccc(Cl)nc1 | i | . | . | .
O=C(c1ccc([N+](=O)[O-])o1)N1CCN(c2nc3c(Cl)cccc3s2)CC1 | i | 0.44 | . | .
Cc1ccc(/C=C2\SC(=S)N(CCCC(=O)Nc3ccc(O)cc3)C2=O)cc1 | i | 0.36 | . | .
Cc1ccc(S(=O)(=O)c2c(C)nn(C(C)(C)C)c2OC(=O)C2CCCC2)cc1 | i | . | . | .
Cc1ccccc1-c1nc2ccc(Cl)cc2c(=O)n1O | i | . | . | .
COc1ccc(C/C(C)=N/NC(=S)Nc2ccc(C)c(C)c2)cc1 | i | . | . | .
CCOC(=O)C1(CC2CC2)CCN(C(=O)c2cc(C3CC3)nc3ccccc23)CC1 | i | . | . | .
CC(C)(C)c1ccc(C(=O)Nc2nnc(C3=COCCO3)o2)cc1 | i | 3.63 | . | .
CC(C)(C)c1ccc(OCCC(=O)Nc2ccc(N3CCOCC3)cc2N2CCOCC2)cc1 | i | 7.97* | . | . | CHO-K1 Tl ctr=-5.7;KCNQ1 pot spec=-37.1;KCNQ2 pot conf=-16.0;Kir21 spec=-43.7
CN(C)S(=O)(=O)c1cccc(NC(=S)Nc2cc(Cl)cc(Cl)c2)c1 | i | 1.04 | . | .
CCn1c(=O)c2cc(C(=O)N3CCN(C)CC3)sc2c2ccccc21 | i | 4.17 | . | .
c1ccc(Cc2ccc(OCCCNC3CCCC3)cc2)cc1 | i | 0.67 | 44.5%* | i
NC(=Nc1ccccc1)Nc1ccccc1 | i | 5.84* | i | i | CHO-K1 Tl ctr=8.7*;KCNQ1 pot spec=-5.8;KCNQ2 pot conf=19.6*;Kir21 spec=-23.1;KCNQ2 W236L pot=i
CC(=O)SCC(=O)N=c1sc2cc(F)ccc2n1C | i | 5.89* | i | i | CHO-K1 Tl ctr=-15.8;KCNQ1 pot spec=-5.4;KCNQ2 pot conf=5.6*;Kir21 spec=-35.4;KCNQ2 W236L pot=i
O=C(C[n+]1cc(-c2ccc(Cl)cc2)n2c1CCCCC2)c1ccccc1 | i | . | . | .
O=C(Nc1ccccc1N1CCOCC1)c1cc2ccccc2o1 | i | . | . | .
Cc1ccc(S(=O)(=O)c2c(C)cc(C)nc2Oc2cccc(C)c2C)cc1 | i | . | . | .
SMILES | KCNQ2 inh | KCNQ2 pot | Kir21 confirm | HEK293 Tl flux | others
COc1cccc(NC(=S)N2c3ccccc3CC2C)c1 (configuration not stated) | i | 1.57 | . | .
Cc1ccc(-c2csc(NC(=O)c3cc([N+](=O)[O-])ccc3N3CCOCC3)n2)cc1 | i | . | . | .
COc1ccc(Cl)cc1C(=O)OCC(=O)N(C)CC(=O)Nc1ccc(F)cc1 | i | 2.67 | . | .
COc1ccccc1NC(=O)C(=O)NNC(=O)COc1ccc2ccccc2c1 | i | 23.2* | i | i | CHO-K1 Tl ctr=41.3*;KCNQ1 pot spec=-25.1;KCNQ2 pot conf=27.5*;Kir21 spec=-29.3;KCNQ2 W236L pot=i
CCOC(=O)c1nnc(-c2ccccc2)nc1Oc1ccccc1Cl | i | 0.06 | . | .
COc1ccc(-c2cc3nc4c(c(N5CCC6(CC5)OCCO6)n3n2)CCC4)cc1 | i | . | . | .
O=C(NC(=S)NCc1ccccc1)c1ccc(Br)o1 | i | 13* | i | 330.0%* | CHO-K1 Tl ctr=-11.2;KCNQ1 pot spec=-19.4;KCNQ2 pot conf=52.7*;Kir21 spec=-31.4;KCNQ2 W236L pot=i
Cc1ccc(NC(=O)CN(C)C(=O)c2ccccc2OCc2c(C)noc2C)cc1 | i | . | . | .
O=C(NCc1ccc(Cl)cc1)c1ccccc1Oc1ccccc1 | i | 8.79* | i | i | CHO-K1 Tl ctr=109.8*;KCNQ1 pot spec=-11.7;KCNQ2 pot conf=11.8*;Kir21 spec=-49.4;KCNQ2 W236L pot=i
CCOc1ccc2nc(NC(=O)c3ccc(OCC4CCCO4)cc3)sc2c1 (configuration not stated) | i | 1.32 | . | .
CN(Cc1ccccc1)CC(O)COc1ccc(CNCc2cccnc2)cc1 (configuration not stated) | i | . | . | .
Cc1ccc(C(=O)N/N=C\c2ccncc2)s1 | i | 1.52 | . | .
Cc1ccc([N+](=O)[O-])cc1S(=O)(=O)NCC1COc2ccccc2O1 (configuration not stated) | i | . | 73.0%* | i
COc1ccc(C(NC(C)=O)c2cc(Cl)c3cccnc3c2O)cc1OC (configuration not stated) | i | . | . | .
O=C(NCCCn1ccnc1)c1ccc(S(=O)(=O)Nc2ccccc2)cc1 | i | . | . | .
Cc1ccccc1C(=O)c1cccn1CC(=O)NCC(C)c1ccccc1 (configuration not stated) | i | 0.69 | 65.5%* | i
CN1CCc2c(n(CC(O)CN(CCO)CCO)c3ccccc23)C1=O (configuration not stated) | i | 0.46 | . | .
O=C1C(CCCNC(=S)NCc2ccccc2)NC(=S)N1Cc1ccccc1 (configuration not stated) | i | . | . | .
O=C(NN1C(=O)C2C(c3ccccc3)C=CC(c3ccccc3)C2C1=O)c1ccncc1 (configuration not stated) | i | 6.51* | i | i | CHO-K1 Tl ctr=-0.6;KCNQ1 pot spec=-6.7;KCNQ2 pot conf=72.5*;Kir21 spec=-40.6;KCNQ2 W236L pot=i
CN(C)S(=O)(=O)NCCNC(=O)c1cc(OCC(F)(F)F)ccc1OCC(F)(F)F | i | . | . | .
CCN(Cc1ccccc1)S(=O)(=O)c1ccc2c(c1)NC(=O)CC(=O)N2 | i | . | . | .
Cc1ccc(N(C(=O)c2csnn2)C(C(=O)NC2CCCC2)c2cccnc2)cc1 (configuration not stated) | i | 1.45 | . | .
S=C(NCc1ccccc1)Nc1nccs1 | i | 8.97* | i | i | CHO-K1 Tl ctr=26.0*;KCNQ1 pot spec=-18.3;KCNQ2 pot conf=-19.1;Kir21 spec=-36.8
O=C(COc1ccc2cc(Br)ccc2c1Br)N1CCOCC1 | i | 9.51* | i | i | CHO-K1 Tl ctr=42.4*;KCNQ1 pot spec=-4.6;KCNQ2 pot conf=8.8*;Kir21 spec=-43.8;KCNQ2 W236L pot=i
O=C(c1ccc(N2C(=O)c3ccccc3C2=O)cc1)N1CCCCC1 | i | . | . | .
CC(C)(C)c1ccc(C(=O)NCC(=O)N/N=C/c2cccs2)cc1 | i | 0.84 | . | .
COc1cc(C(=O)NC(=S)Nc2ccccc2N2CCCC2)cc(OC)c1OC | i | . | . | .
Cc1ccc2[nH]c3c(N4CCN(Cc5ccccc5)CC4)ncnc3c2c1 | i | . | . | .

Screening results from PubChem BioAssay.
